The source of these data is PubChem BioAssay (EPA / NIEHS).

Active and inactive are the calls of the source. The calls were made as follows: active = hit-call score of the fitted dose curve at least 0.9, where 1 is the maximum; inactive = score below 0.9.

Read-out in this experiment: Decorin, DCN (gene 1634)
The experiment is described as follows: BSK_MyoF_Decorin: BioMAP Diversity Plus: MyoF Assay for Decorin Biomarker Activity (AID 2284265). As to conditions: primary human lung fibroblasts. As for the experimental part: BSK_MyoF is a cell-based, multiplexed-readout assay that uses lung fibroblasts, […], with measurements taken at 24 hours after chemical dosing in a microplate: 96-well plate.BSK_MyoF_Decorin is an assay component measured in the BSK_MyoF assay. It measures Decorin antibody related to regulation of gene expression using ELISA technology.Data from the assay component BSK_MyoF_Decorin was analyzed at the endpoint, BSK_MyoF_Decorin, in the positive analysis fitting direction relative to DMSO as the negative control and baseline of activity. Using a type of binding reporter, gain or loss-of-signal activity can be used to understand protein changes. To generalize the intended target to other relatable targets, this assay endpoint is annotated to the 'cell adhesion molecules' intended target family, where the subfamily is 'decorin'.
The levels of cell surface (or secreted, indicated by the prefix "s") biomarker endpoints were measured by ELISA. Overt cytotoxicity to cells in confluent adherent cultures (all systems other than the BT system) was assessed by measuring total protein levels using sulforhodamine B (SRB) staining in parallel cultures at the time of biomarker measurements, indicated as SRB endpoints. For proliferation assays for adherent cell types, individual cell types are cultured at sub-confluence and relative cell numbers quantified by SRB staining at time points optimized for each system (48 h: 3C and CASM3C systems; 72 h: BT and HDF3CGF systems; 96 h: SAg system). SRB was performed by staining cells with 0.1% SRB after fixation with 10% TCA and reading wells at 560 nm.Viability and proliferation of PBMC (T cells) was quantified by Alamar Blue reduction for the SAg and BT systems. For PBMC viability (referred to as PBMC Cytotoxicity within the assay endpoint names), cells were plated (75,000/well in a 96-well plate) and then chemical samples added for 1 h before addition of activators, SEB and TSST-1 (20 ng/mL final concentration each). Cells were incubated for 90 h. Then, Alamar Blue (20 uL/well) (Invitrogen, Cat DAL1100) was added for 6 h, and the plates were read with a fluorescence microplate reader at 546/580 nm (excitation/emission). For PBMC proliferation, cells were plated and activated as above but incubated for only 16 h prior to addition of Alamar Blue. Plates were read after 6 h.
For the compound `Cc1c([N+](=O)[O-])cc2c(c1[N+](=O)[O-])C(C)(C)CC2(C)C`, the result was inactive.
Same read-out and setting: the result for `CC(C)(C)c1ccccc1OP(=O)(Oc1ccccc1)Oc1ccccc1` reads “inactive”.
For `CCCCC(CC)COP(=O)(Oc1ccccc1)Oc1ccccc1` (stereo not drawn), the concentration at half-maximal activity (AC50) was 5.87 µM (active).
For the compound `O=S(=O)(F)C(F)(F)C(F)(F)C(F)(F)C(F)(F)C(F)(F)C(F)(F)C(F)(F)C(F)(F)F`, the outcome was inactive.
On the same count and under the same terms, the result for `OCC(F)(F)OC(F)(F)C(F)(F)OC(F)(F)CO` reads “inactive”.
Still for that read-out and setting: the result for `COP(N)(=S)OC` reads “inactive”.
On to `C=CC(=O)OCC(CC)(COC(=O)C=C)COC(=O)C=C`, for which the AC50 was 3.09 µM (active).
Take `N#Cc1c(-c2ccc(Cl)cc2)[nH]c(C(F)(F)F)c1Br`: the outcome was inactive.
The same measure, in the same setting: the result for `O=C(O)C(F)(F)OC(F)(F)C(F)(F)OC(F)(F)F` reads “inactive”; that for `CC(O)C(F)(F)C(F)(F)F` (stereo not drawn), “inactive”; that for `N#Cc1cc([N+](=O)[O-])ccc1N`, “inactive”.
Same read-out and setting: the result for `O=P(OCC(Br)CBr)(OCC(Br)CBr)OCC(Br)CBr` (stereo not drawn) reads “inactive”; that for `O=S1(=O)OCC2C(CO1)C1(Cl)C(Cl)=C(Cl)C2(Cl)C1(Cl)Cl` (stereo not drawn), “inactive”; that for `CCCCC(CC)COC(=O)c1c(Br)c(Br)c(Br)c(Br)c1C(=O)OCC(CC)CCCC` (stereo not drawn), “inactive”.
Still for that read-out and setting: the result for `CCOP(=S)(NC(C)C)Oc1ccccc1C(=O)OC(C)C` (stereo not drawn) reads “inactive”; that for `CCCCOCCOP(=O)(OCCOCCCC)OCCOCCCC`, “inactive”; that for `c1ccc2c(c1)sc1ccccc12`, “inactive”.
With `OCC(F)(F)OC(F)(F)C(F)(F)OC(F)(F)C(F)(F)OC(F)(F)F`, the outcome was inactive.
Same read-out and setting: the result for `CC(Cl)CN(C)C` (stereo not drawn) reads “inactive”.
For the compound `O=c1ssc(Cl)c1Cl`, the AC50 was 9.67 µM (active).
Consider `CCOP(=S)(OCC)SCn1nnc2ccccc2c1=O`, for which the outcome was inactive.
With `CCOP(=S)(OCC)SCSc1ccc(Cl)cc1`, the outcome was inactive.
For the compound `O=C(O)C(F)(F)C(F)(F)C(=O)O`, the result was inactive.
Regarding `CCOP(=S)(S)OCC`, the result was inactive.
Still for that read-out and setting: the result for `OCC(F)(F)OC(F)(F)C(F)(F)OC(F)(F)C(F)(F)OC(F)(F)CO` reads “inactive”; that for `O=C(O)C(F)(F)OC(F)(F)C(F)(F)OC(F)(F)C(=O)O`, “inactive”; that for `Nc1ccc([N+](=O)[O-])cc1Cl`, “inactive”.
As to `O=C(O)C(F)(OC(F)(F)C(F)(F)C(F)(F)F)C(F)(F)F` (stereo not drawn), the outcome was inactive.
The same measure, in the same setting: the result for `CC(C)Nc1ccc(Nc2ccccc2)cc1` reads “inactive”.
Still for that read-out and setting: the result for `COC(=O)C(F)(F)C(F)(F)OC(F)(C(F)(F)F)C(F)(F)OC(F)=C(F)F` (stereo not drawn) reads “inactive”.
Same read-out and setting: the result for `O=C(O)C=CC(F)(C(F)(F)F)C(F)(F)F` reads “inactive”; that for `Cc1ccc2c(c1N)C(=O)c1ccccc1C2=O`, “inactive”.
In the case of `FC(F)(F)C(F)(C(F)(F)F)C(F)(F)C(F)(F)CC1CO1` (stereo not drawn), the result was inactive.
As to `C=CC(=O)OCC(F)(F)C(F)F`, the result was inactive.
As to `ClC(Cl)=C(c1ccc(Cl)cc1)c1ccccc1Cl`, the concentration at half-maximal activity (AC50) is 9.47 µM (active).
With `CCOP(=S)(OCC)SCS(=O)(=O)CC`, the result was inactive.
Regarding `COP(=O)(O)OC`, the outcome was inactive.
Same read-out and setting: the result for `NC(=O)C(F)(F)C(F)(F)F` reads “inactive”.
